Consider 40 molecules from PubChem BioAssay.

Unmarked numbers belong to inactive results.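 Rule for the calls: active = RAM network inhibition above 8.4% in each of two replicates, 3 SD over the compound average; inconclusive = above 8.4% inhibition in only one replicate; inactive = 8.4% inhibition or less in each replicate.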

A short description of the experiment: RAM signaling pathway blockade in yeast – S. cerevisiae, Pdr1DBD-CYC8 efflux-inhibited sensitized strain, primary screen (AID 1298).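 Note: 0% = DMSO untreated cells without growth and 100% = 10 µM 1-NA-PP1 full growth; higher means more yeast growth rescued from 5-FOA killing.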 As to conditions: S. cerevisiae cbk1-as DSE1-URA3 strain, 5-FOA growth OD615, 2 d; at 50 µM; hits give high values.
Regarding `COc1ccc(C2=[N+]([O-])C(C)(C)N(O)C2(C)C)cc1`, the RAM network inhibition is 0.67%. Consider `Cc1onc(-c2ccccc2Cl)c1C(=O)N1CCN(c2cccc(Cl)c2)CC1`, for which the RAM network inhibition is 10.4%. For `O=c1[nH]c(SCc2ccccc2Cl)nc2c1CCC2`, the RAM network inhibition was 1.7%.

Regarding `CC(=O)NCCOC(=O)Nc1ccncc1`, the RAM network inhibition was 3.18%.

For the molecule `Cc1cccc(NC(=O)CS(=O)(=O)c2cn(C)c3ccccc23)c1C`, the RAM network inhibition is 3.02%. Take `O=C(Nc1ccc(Cl)cc1)N(Cc1cccs1)Cc1cccs1`: the RAM network inhibition is 8.73%. For `COc1ccc(OC(C)C(=O)Nc2cccc(OC)c2)cc1` (stereo not given), the RAM network inhibition is -0.52%. The same measure for `COc1cc2c(C(=O)N3CCN(Cc4ccc5c(c4)OCO5)CC3)cn(C)c(=O)c2cc1OC`: 1.29%; for `COc1ccc(S(=O)(=O)N(CCc2ccccc2)CC(=O)N2CCOCC2)cc1`: -0.36%. Consider `CN(C)c1ccc(NC(=S)c2ccccn2)cc1`, for which the RAM network inhibition was 3.01%. Turning to `O=C1N=C(c2ccccc2)C(c2ccccc2)N1` (stereo not given), the RAM network inhibition was 1.06%. Consider `C#CCN1C(=O)C(O)(CC(=O)c2ccc(OC)c(OC)c2)c2ccccc21` (stereo not given), for which the RAM network inhibition is 1.98%. With `CS(=O)(=O)N(CC(=O)N1CCCCCC1)c1cccc(Br)c1`, the RAM network inhibition was 1.44%. For the molecule `CCSc1nc2ccccc2n1CC(=O)N1CCOCC1`, the RAM network inhibition is 0.98%. As for `C=C1c2ccc(C)cc2NC(=O)N1c1ccccc1`, the RAM network inhibition is 0.1%.

In the case of `CCc1cccc(C)c1NC(=O)CCCC(=O)O`, the RAM network inhibition is -0.21%.

Consider `COc1ccc(Oc2ccc(S(=O)(=O)N3CCCCC3)cc2S(=O)(=O)N2CCCCC2)cc1`, for which the RAM network inhibition was 3.99%. In the case of `CS(=O)(=O)N(CC(=O)NCc1ccncc1)c1cc(Cl)cc(Cl)c1`, the RAM network inhibition is 0.15%. Regarding `O=C(CNC(=O)c1ccco1)OCc1ccc(Cl)cc1`, the RAM network inhibition is 0.25%. On to `O=C(COc1ccccc1)NCCSc1ccccc1`, for which the RAM network inhibition is 0.83%. Consider `CS(=O)(=O)N(CC(=O)N1CCN(c2ccccc2F)CC1)c1cc(C(F)(F)F)ccc1Cl`, for which the RAM network inhibition is 0.87%. Under `O=C(CCn1nnc2ccccc21)N1CCC(O)(c2cccc(F)c2)CC1` stands 1.86%. Consider `COCCNC(=O)NC1(C(F)(F)F)Oc2ccc(Cl)cc2O1` (stereo not given), for which the RAM network inhibition is 5.07%. Take `CCOC(=O)C1CCN(S(=O)(=O)c2cc(Br)cc3c2N(C(=O)C2CC2)CC3)CC1`: the RAM network inhibition was 1.38%. The same measure for `CCC(C)C1C(C#N)=C(N)Oc2n[nH]c(C)c21` (stereo not given): 6.1%; for `COC(=O)c1ccc2[nH]c(C)c(CN3CCCC3)c(=O)c2c1`: 1.59%.

Turning to `CCn1cc(S(=O)(=O)CC(=O)NC2CCCCC2)c2ccccc21`, the RAM network inhibition is 2.87%. For the molecule `COc1ccccc1CNC(=O)CCS(=O)(=O)c1cccs1`, the RAM network inhibition is 0.82%. With `Cc1ccsc1C(=O)OCC(=O)c1cc2ccccc2o1`, the RAM network inhibition was 1.03%. The same measure for `CCn1c(C)c2c(C)nnc(C)c2c1C`: -0.52%; for `CCOC(=O)c1ccc(NC(=O)c2cccc(S(=O)(=O)N3CCOCC3)c2)cc1`: 7.23%; for `CCS(=O)(=O)C(=C(Nc1ccc(OC)cc1)Nc1ccc(OC)cc1)S(=O)(=O)CC`: 7.21%. With `c1ccc(CSc2nnc3c(n2)OC(c2ccco2)Nc2ccccc2-3)cc1` (stereo not given), the RAM network inhibition was 7.16%. Turning to `CC(Sc1nc2c(c(=O)n(C)c(=O)n2C)n1Cc1cc2c(cc1Cl)OCO2)C(=O)O` (stereo not given), the RAM network inhibition was 1.02%.

`CCN(CC)C(=O)c1cn(C)c(=O)c2cc(OC)c(OC)cc12`: the RAM network inhibition was -1.59%.

On to `CCc1cc(=O)oc2cc(OCC(=O)OC)c(Cl)cc12`, for which the RAM network inhibition was 4.51%. Take `CCOC(=O)N1CCN(C(=O)CN(c2cccc(C(F)(F)F)c2)S(C)(=O)=O)CC1`: the RAM network inhibition was 4.83%.

In the case of `CCN(CC)C(=O)C(C)N(C#N)c1nc(NC(C)C)nc(NC(C)C)n1` (stereo not given), the RAM network inhibition is 2.25%. As to `CCN1CCN(c2cc(C)c3cc(NC(=O)c4ccc5c(c4)OCO5)ccc3n2)CC1`, the RAM network inhibition is 3.21%. With `CC(c1ccccc1F)n1cc(C(=O)NCCc2ccco2)nn1` (stereo not given), the RAM network inhibition was 0.46%.
